Laboratory results: article PMC4336329 (PLoS ONE, 2015)
In all, about 310,000 compounds went through this assay and about 14,000 (4.5%) showed an effect of 50% or more. Effects have a minus sign here. The sample holds strong results, similar compounds and a random draw of the others, so the mix is not that of the screen.

biological target: human ether-à-go-go-related gene (hERG) potassium channel (human, UniProt Q12809); experiment: primary screen, population patch clamp on CHO cells stably expressing hERG; higher = less effect of the substance
Sequence (Q12809 whole entry, looked up): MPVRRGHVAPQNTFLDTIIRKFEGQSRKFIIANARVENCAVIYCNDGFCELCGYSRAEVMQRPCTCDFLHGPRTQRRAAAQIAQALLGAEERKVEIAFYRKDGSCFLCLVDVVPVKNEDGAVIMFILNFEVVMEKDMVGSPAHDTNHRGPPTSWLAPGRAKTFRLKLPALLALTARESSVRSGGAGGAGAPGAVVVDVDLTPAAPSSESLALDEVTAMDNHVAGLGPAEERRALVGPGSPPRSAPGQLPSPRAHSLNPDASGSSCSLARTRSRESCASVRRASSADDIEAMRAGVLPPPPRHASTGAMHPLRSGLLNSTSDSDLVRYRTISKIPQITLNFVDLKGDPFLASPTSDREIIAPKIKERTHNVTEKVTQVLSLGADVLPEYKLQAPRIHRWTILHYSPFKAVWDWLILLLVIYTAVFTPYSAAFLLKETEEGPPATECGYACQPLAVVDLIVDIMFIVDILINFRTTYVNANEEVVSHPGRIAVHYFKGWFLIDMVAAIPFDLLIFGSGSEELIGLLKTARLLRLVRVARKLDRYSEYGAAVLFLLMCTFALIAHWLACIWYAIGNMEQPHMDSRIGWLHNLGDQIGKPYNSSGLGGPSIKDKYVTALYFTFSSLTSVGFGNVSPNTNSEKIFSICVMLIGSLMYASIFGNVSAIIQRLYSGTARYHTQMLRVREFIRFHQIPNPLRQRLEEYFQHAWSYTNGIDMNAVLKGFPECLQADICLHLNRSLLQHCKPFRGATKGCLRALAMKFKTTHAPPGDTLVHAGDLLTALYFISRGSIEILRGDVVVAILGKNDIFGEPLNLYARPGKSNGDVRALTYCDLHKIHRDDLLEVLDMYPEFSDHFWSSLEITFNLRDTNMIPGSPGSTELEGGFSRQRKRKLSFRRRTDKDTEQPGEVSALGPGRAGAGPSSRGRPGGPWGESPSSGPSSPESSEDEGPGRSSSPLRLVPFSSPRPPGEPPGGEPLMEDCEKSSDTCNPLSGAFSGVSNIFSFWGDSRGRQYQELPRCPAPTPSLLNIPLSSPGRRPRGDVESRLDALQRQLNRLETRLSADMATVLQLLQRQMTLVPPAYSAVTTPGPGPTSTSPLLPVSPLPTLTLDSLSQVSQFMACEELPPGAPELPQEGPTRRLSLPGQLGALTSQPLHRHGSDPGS
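Note: peak tail current of the secondary pulse compared with the same well before compound.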

Row | SMILES | hERG current change (%, negative = inhibition) at 10uM
1 | CCCCN(CCCNC(=O)CN1C(=O)COc2ccccc21)c1ccccc1 | -26%
2 | Cc1c(Cl)c([N+](=O)[O-])nn1Cc1ccc(C(=O)N/N=C\c2cccc(Br)c2)o1 | -38.7%
3 | O=c1c2ccccc2nnn1CSc1nnc(-c2cccs2)n1Cc1ccccc1 | -62.6%
4 | CC(=O)N1CCN(c2ccc(NC(=O)c3ccc(N4CCCC4)c([N+](=O)[O-])c3)cc2Cl)CC1 | -12.4%
5 | CCc1ccc(-c2cn3c(n2)SCC3)cc1 | 4.12%
6 | COc1ccc(S(=O)(=O)Nc2ccc3oc(C)c(C(=O)O)c3c2)cc1 | 21.3%
7 | COc1ccc(/C=N/Nc2ncnc3sc(C)c(C)c23)cc1 | -8.19%
8 | Cc1ccccc1-c1ncc(CN2CCC(CO)(CCCc3ccccc3)CC2)cn1 | -10.9%
9 | COc1ccc(-c2nn(-c3ccccc3)cc2C(=O)N2c3ccc(C)cc3C3CN(C)CCC32)cc1 (centres unmarked) | -31.7%
10 | c1ccc(Cc2nn3c(COc4ccccc4)nnc3s2)cc1 | 6.61%
11 | C1=C[C@@H]2CCN(Cc3ccccc3)Cc3cccc(c32)C1 | -50.6%
12 | O=C(NCCOC(=O)c1ccccc1)c1ccccc1 | 10.2%
13 | O=C(NCc1ccco1)/C(=C/c1ccc([N+](=O)[O-])cc1)NC(=O)c1ccco1 | -69.5%
14 | COCCCNCCCCOc1ccc(Br)cc1C.O=C(O)C(=O)O | -64.6%
15 | CCOC(=O)c1cnc(SC)nc1Oc1cccc(NS(=O)(=O)c2ccc(F)cc2)c1 | -71.2%
16 | COc1ccc(C(=O)C2CCCN(C3CSCCSC3)C2)cc1OC (centres unmarked) | -21.8%
17 | Cn1nc(C(C)(C)C)cc1C(=O)NNC(=O)c1ccccc1Cl | 14.1%
18 | O=C(CCCN1C(=O)/C(=C/c2ccccc2)SC1=S)N1CCOCC1 | -30.1%
19 | CC(NC(=O)c1cnccn1)c1ccc(S(N)(=O)=O)cc1 (centres unmarked) | -2.33%
20 | COc1cccc(OC)c1OCCNCC1COc2ccccc2O1.Cl (centres unmarked) | -22.5%
21 | COc1ccc(/C=C/C(=O)c2ccc(NC3=NCCCS3)cc2)cc1OC | -37.7%

Row | SMILES | hERG current change (%, negative = inhibition) at 10uM
22 | COc1ccc(C(CNC(=O)c2ccc(OC)c(S(=O)(=O)N3CCCC3)c2)N2CCCC2)cc1 (centres unmarked) | 9.12%
23 | CCCc1c(C(=O)NNc2cc(C(F)(F)F)ccc2Cl)cnn1-c1ccccc1 | 0.78%
24 | O=C(c1cc(COc2ccc(F)cc2Cl)on1)N1CCCCCCC1 | 0.909%
25 | COc1cc(OC)c2ccc(=O)oc2c1C(CC(=O)N1CCOCC1)c1ccc2c(c1)OCO2 (centres unmarked) | -0.731%
26 | COc1ccccc1N1CCN(C2CCCN(Cc3ccccc3OCCO)C2)CC1 (centres unmarked) | -25.5%
27 | C#CCOCCOCCOCCNc1nc(N2CCN(C(=O)[C@H](CCCCN)n3cc([C@@H](N)CC(C)C)nn3)CC2)nc(N2CCN(C(=O)[C@H](CCCCN)n3cc([C@@H](N)CC(C)C)nn3)CC2)n1.Cl | 4.98%
28 | CN1CCN(c2ccccc2NC(=O)c2ccc(-c3ccccc3)cc2)CC1 | -31.6%
29 | CCN(C(=O)Cn1nc(C)c([N+](=O)[O-])c1C)C1CCS(=O)(=O)C1 (centres unmarked) | 24.1%
30 | Nc1nc(SCC(=O)NCc2ccco2)[nH]c(=O)c1-c1ccccc1 | 22.3%
31 | CC(C)NCCOCCSc1ccc(Cl)cc1.O=C(O)C(=O)O | -30.2%
32 | NC(=O)CC1NC(=O)c2cc([N+](=O)[O-])cc(I)c2OCCC(C(N)=O)NC(=O)[C@@H]2CCCN2C1=O (some centres unmarked) | 6.79%
33 | O=[N+]([O-])c1cc(Cl)ccc1Sc1ccccn1 | 3.65%
34 | CCN(CC)c1ccc(S(=O)(=O)N2CCOCC2)cc1NC(=O)CSC(=S)N1CCCC1 | -32.2%
35 | CC(C)OCCCn1c(=N)c(S(=O)(=O)c2ccccc2)cc2c(=O)n3ccccc3nc21 | -43.6%
36 | C[N+](C)(C)CC(=O)Nc1ccc(Cl)cc1C(=O)c1ccccc1.[Br-] | 21.4%
37 | O=C(NCCCN1CCOCC1)c1ccc2ccccc2c1 | -2.68%
38 | O=C(c1ccc(Cl)c(S(=O)(=O)N2CCCC2)c1)N1CCCCC1 | 3.08%
39 | CCC1CCCCN1CCCNC(=O)Cn1c(=O)c2cccn2c2cccnc21 (centres unmarked) | 12.1%
40 | CN(C)CCN(C(=O)c1ccc2c(c1)CCCC2)c1nc2c(F)cccc2s1.Cl | -14.6%
41 | N#C/C(=C\c1cccc([N+](=O)[O-])c1)C(=O)Nc1cccnc1 | 21.3%
42 | c1ccc(-c2nc(NC3CCCC3)c3ccccc3n2)cc1 | 20.5%

Row | SMILES | hERG current change (%, negative = inhibition) at 10uM
43 | COc1cccc(NC(=O)CSc2nnc(-c3ccoc3C)n2C)c1 | 4.35%
44 | COc1cccc(-c2nc(C(=O)NCC3CCCO3)cc3c2[nH]c2ccccc23)c1 (centres unmarked) | -26.4%
45 | CN(C)S(=O)(=O)c1ccc(N2CCOCC2)c(C(=O)NCc2ccc3c(c2)OCO3)c1 | -14.7%
46 | CCOC(=O)N1CCN(C(=O)c2cc3cc(Cl)ccc3[nH]2)CC1 | -15.7%
47 | COC(=O)c1cc(C(=O)N2CCN(c3cccc(Cl)c3)CC2)cc([N+](=O)[O-])c1 | -59%
48 | O=C(COc1ccccc1)NCC(=O)Nc1ccncc1 | 1.26%
49 | COCc1ccc(CN2CCc3c([nH]c4ccccc34)C2C(C)(C)C)o1 (centres unmarked) | 7.25%
50 | CCN(CC)S(=O)(=O)c1ccc(N2CCOCC2)c(NC(=O)CN2C(=O)NC(C)(c3ccccc3)C2=O)c1 (centres unmarked) | -24.1%
51 | OC(COCc1ccco1)CN1CCN(C(c2ccccc2)c2ccccc2)CC1 (centres unmarked) | -73.4%
52 | O=C(Nc1ccc(S(=O)(=O)C(F)F)cc1)c1ccc2c(=O)n3c(nc2c1)CCC3 | 24.1%
53 | COc1ccc(N2CCN(CC(=O)NC(=O)NCc3ccccc3)CC2)cc1 | 10.4%
54 | Br.O=S(=O)(c1ccc(-c2csc(Nc3ccc(Br)cc3)n2)cc1)N1CCCC1 | 10.2%
55 | Cc1ccc(-c2noc(C3CCCN(C(=O)c4cccc(Cl)c4)C3)n2)o1 (centres unmarked) | -43.4%
56 | O=c1cc(CN2CCN(S(=O)(=O)/C=C/c3ccccc3)CC2)c2ccc(O)cc2o1 | -76.8%
57 | COc1ccc(C(=O)c2cc([N+](=O)[O-])ccc2N2CCN(C)CC2)cc1 | -58.2%
58 | NC(=O)C1(N2CCCCC2)CCN(Cc2ccccc2)CC1 | 2.53%
59 | CCN1CCN(C(=O)Nc2cc(Cl)ccc2OC)CC1 | 2.98%
60 | CC(C)CCN(C(=O)c1ccc(N2CCCC2=O)cc1)c1c(N)n(Cc2ccccc2)c(=O)[nH]c1=O | 12.2%
61 | COc1ccc(-c2nnc(SCC(=O)NCc3cccs3)n2C(C)C)cc1 | -35.8%
62 | O=[N+]([O-])c1ccc(/C=N/N2CCN(Cc3ccccc3)CC2)cc1 | -56.3%
63 | CC1CN(C(=O)/C=C/c2ccc(SC(F)F)cc2)CC(C)O1 (centres unmarked) | -59.6%

Row | SMILES | hERG current change (%, negative = inhibition) at 10uM
64 | Cc1cc(NC(=O)CN2C(=O)CC(c3ccco3)Sc3ccccc32)no1 (centres unmarked) | -61.8%
65 | COc1cccc2cc(C(=O)NCCc3ccccc3)oc12 | -20.1%
66 | c1ccc(-c2cn(-c3ccccc3)c3ncnc(NCCCN4CCOCC4)c23)cc1 | -60.6%
67 | COc1ccc(C(CNC(=O)c2cccc(NC(=O)c3cccs3)c2)N2CCCC2)cc1 (centres unmarked) | -58.8%
68 | O=C(CCNS(=O)(=O)c1ccc2c(c1)CCC(=O)N2)NCc1ccc2c(c1)OCO2 | 0.608%
69 | CCOc1ccccc1NC(=O)COC(=O)CC(NC(N)=O)c1ccc(Cl)cc1 (centres unmarked) | -68.4%
70 | COc1ccc(C(=O)Nc2ccc3c(c2)nc2n3CCSC2)cc1 | -24.7%
71 | CN(Cc1cccs1)C(=O)c1cccc(S(=O)(=O)N2CCCCCC2)c1 | -59.9%
72 | CCCCn1c(N)c(N(CCOC)C(=O)CSCc2ccc(C)cc2)c(=O)[nH]c1=O | 13.4%
73 | CC(C)C(=O)N1CCN(c2ccccc2NC(=O)COc2ccccc2)CC1 | -57.6%
74 | Cc1c(NC(=O)C2Cc3ccccc3CN2C(=O)c2ccco2)c(=O)n(-c2ccccc2)n1C (centres unmarked) | -13.7%
75 | O=C(CN1CCN(c2ccc([N+](=O)[O-])cc2)CC1)Nc1ccccn1 | -77.9%
76 | COc1ccccc1CNC(=O)N1CCN(c2ccccc2C)CC1 | 6.36%
77 | Cn1c(=O)c2[nH]c(N=Nc3ccc(N)cc3N)nc2n(C)c1=O | 28.7%
78 | O=C(Oc1coc(CSc2nnc(NC(=O)c3cccs3)s2)cc1=O)c1ccccc1 | 7.37%
79 | COc1ccc(OC2CCN(S(=O)(=O)c3ccc(C(C)=O)cc3)CC2)cc1 | -19.7%
80 | O=C(OCC(=O)N1CCC(c2ccccc2)=N1)c1ccc([N+](=O)[O-])s1 | -34.7%
81 | Cc1cc(C)n2c(=S)[nH]nc2n1 | 19.6%
82 | Cc1ccc(S(=O)(=O)N2CCCCC2)cc1NC(=O)CSc1ncnc2ccccc12 | -36.2%
83 | Cc1ccccc1C(=O)NC1CC2CCCC(C1)N2Cc1ccccc1 (centres unmarked) | -25%
